Potency data for five compounds are collected here from PubChem BioAssay AID485281 (National Center for Advancing Translational Sciences (NCATS), 2010).

The campaign covered roughly 350,000 compounds. About 260 (0.074%) were called active. Entries that show only a call come without a potency. Roughly 8% stayed inconclusive and do not appear here. Calls follow the shape of the dose curve; as a rule, active = well fitted inhibition curve with a large enough effect; inconclusive = small, poorly fitted or top-dose-only effect; inactive = no such curve, though single readings can be large or run the other way. Only a selection was taken, and actives are over-represented in it overall.
Potency is read from the fitted curve at half-maximal effect.

Ferritin light chain (Equus caballus), sequence (P02791 2-175 limits assumed): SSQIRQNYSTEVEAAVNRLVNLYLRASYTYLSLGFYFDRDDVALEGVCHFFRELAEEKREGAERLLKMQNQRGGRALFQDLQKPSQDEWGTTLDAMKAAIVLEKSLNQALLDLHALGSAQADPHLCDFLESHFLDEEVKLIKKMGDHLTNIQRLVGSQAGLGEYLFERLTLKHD

In the test the target is Ferritin light chain (Equus caballus) (UniProt P02791). Briefly: qHTS Assay for Identification of Novel General Anesthetics. Also: nearly all actives have a fitted effect of over 20% in size. To be noted: apoferritin/1-aminoanthracene competitive binding, fluorescence; series mostly up to 77.5 µM. The text has this:
Source: NIH Chemical Genomics Center [NCGC]
Assay Submitter: Roderic Eckenhoff, University of Pennsylvania
Screening Center PI: Christopher P. Austin, NIH
Probe Development: NIH Chemical Genomics Center [NCGC]
Anesthetic development has remained a largely empirical process. There are growing concerns about the cognitive effects of known general anesthetics and acceleration of the onset of neurodegenerative disease. The compounds' toxicity and multiple specific binding targets in the mammalian brain [4] has made them less attractive as drug leads. In this assay, a GABAergic mimetic model system, apoferritin and a profluorescent 1-aminoanthracene ligand (1-AMA), was used to construct a competitive binding assay for identification of novel general anesthetics. The assay was validated for 1-AMA using other known anesthetics, such as isoflurane (CID:3763) and propofol (CID: 4943), [6].
[1] S.L. Bianchi, T. Tran, C. Liu, S. Lin, Y. Li, J.M. Keller, R.G. Eckenhoff, and M.F. Eckenhoff, Brain and behavior changes in 12-month-old Tg2576 and nontransgenic mice exposed to anesthetics. Neurobiol Aging 29 (2008) 1002-10.
[2] Z. Xie, Y. Dong, U. Maeda, R.D. Moir, W. Xia, D.J. Culley, G. Crosby, and R.E. Tanzi, The inhalation anesthetic isoflurane induces a vicious cycle of apoptosis and amyloid beta-protein accumulation. J Neurosci 27 (2007) 1247-54.
[3] P. Honegger, and J.M. Matthieu, Selective toxicity of the general anesthetic propofol for GABAergic neurons in rat brain cell cultures.
[4] M.F. Eckenhoff, K. Chan, and R.G. Eckenhoff, Multiple specific binding targets for inhaled anesthetics in the mammalian brain. J Pharmacol Exp Ther 300 (2002) 172-9.
[5] C.A. Butts, J. Xi, G. Brannigan, A.A. Saad, S.P. Venkatachalan, R.A. Pearce, M.L. Klein, R.G. Eckenhoff, and I.J. Dmochowski, Identification of a fluorescent general anesthetic, 1-aminoanthracene. Proc Natl Acad Sci U S A 106 (2009) 6501-6.
[6] W.A. Lea, J. Xi, A. Jadhav, L. Lu, C.P. Austin, A. Simeonov, and R.G. Eckenhoff, A high-throughput approach for identification of novel general anesthetics. PLoS One 4 (2009) e7150.
Three uL of reagents (free 1-AMA (50% saturated solution of 1-aminoanthracene
in PBS) in columns 3, 4 as negative control and 1-AMA/apoferritin mixture (10 uM horse-spleen apoferritin in 50% saturated 1-aminoanthracene in PBS) in columns 1, 2, 5-48) was dispensed into 1536-well Greiner black assay plates. Compounds (23 nL) were transferred via Kalypsys pintool equipped with 1,536-pin array (10 nL slotted pins, V&P Scientific, San Diego, CA). Titration of the positive control, propofol, were delivered via pin transfer from separate control plates to the 2nd column of each assay plate. The starting concentration of the control, dissolved in DMSO, was at 160 mM, followed by two-fold dilution points in duplicate, for a total of 16 concentrations. The plates were incubated for 10 min at room temperature, and then read on an EnVision HTS multilabel reader (Perkin-Elmer, Waltham, MA) (end point read, 3 min/plate) using Fura2 BFP excitation filter (380 nm, bandwidth 10 nm) and fluorescein emission filter (535 nm, bandwidth 25 nm) set. A LANCE/DELFIA dichroic mirror with a cutoff wavelength at 400 nm was used to maximize signal accuracy and strength. […] Activity was computed as the normalized fluorescence response relative to free 1-AMA and 1-AMA/apoferritin complex values. […]
Background: Quantitative high-throughput screening tests each substance at several concentrations.
On to `N[C@@H](Cc1c[nH]c2ccccc12)c1nnc(SCc2c(F)cccc2Cl)o1`, for which the Potency is 28.2 µM (active).

On to `COC(=O)c1ccccc1NC(=O)c1cc(-c2ccccc2O)no1`, for which the Potency entry is “inactive”.

Regarding `CCOCCCNC(=O)c1c(NC(=O)c2nc(SC)ncc2Cl)sc2c1CCCC2`, the Potency result is “inactive”.

With `C[C@H]1C/C=C/[C@@H]2[C@@H]3O[C@]3(C)[C@@H](C)[C@H]3[C@H](Cc4ccccc4)NC(=O)[C@]32OC(=O)O/C=C/[C@](C)(O)C1=O`, the Potency entry is “inactive”.

With `CCc1ccccc1NC(=O)c1sc2nc3c(cc2c1N)CN(Cc1ccccc1)CC3`, the Potency result is “inactive”.
